The text below walks through data of PubChem BioAssay.

Where “and” joins values, the source holds several entries; their conditions need not be identical. Equal values may be shown once. Calls of active or inactive are those of the source. Rule as the data show it, unless noted: active = inhibition above about 37%; inactive = the rest.

The first test deals with Hepatitis C virus NS3 helicase. In words: HCV NS3 helicase inhibitors, primary screen, biochemical, fluorescence polarization, LOPAC1280 library (AID 687035). The following applies: Purified HCV NS3 helicase, Cy5-dT15 ssDNA binding fluorescence polarization; hits give high values; concentration not given here.
Consider `N#C/C(=C\c1ccc(O)c(O)c1)C(=O)c1ccc(O)c(O)c1`, for which the inhibition is 100% (active).

As to `Oc1ccc(Cn2cc[nH]c2=S)cc1`, the inhibition was -4% (inactive).

In the case of `CNc1ncnc2c1ncn2[C@H]1C[C@H](OP(=O)(O)O)[C@@H](COP(=O)(O)O)O1`, the inhibition is -4% (inactive).

Take `Cc1nc(N=Nc2cc(S(=O)(=O)O)c3cc([N+](=O)[O-])cc(S(=O)(=O)O)c3c2)c(COP(=O)(O)O)c(C=O)c1O`: the inhibition is 58% (active).

In the case of `NC(=S)c1ccc[n+]([C@@H]2O[C@@H](COP(=O)([O-])OP(=O)(O)OC[C@H]3O[C@@H](n4cnc5c(N)ncnc54)C(OP(=O)(O)O)[C@H]3O)C(O)C2O)c1` (stereo not given in full), the inhibition was -5% (inactive).

Consider `Cc1ccc2c(c1)C(N1CCN(C)CC1)=Nc1cccnc1N2`, for which the inhibition is -2% (inactive).

On to `NC(N)=N[C@@H](CCC(=O)O)C(=O)O`, for which the inhibition was -3% (inactive).

`N=S(=O)(O)Cc1noc2ccccc12`: the inhibition is 1% (inactive).

As to `O=C(O)CCC/C=C\C[C@@H]1[C@@H](/C=C/[C@H](O)C2Cc3ccccc3C2)[C@@H](F)C[C@@H]1O`, the inhibition was -2% (inactive).

With `N=C(N)c1ccc(OCCCCCOc2ccc(C(=N)N)cc2)cc1` (tested in a mixture with another compound), the inhibition was -1% (inactive).

Turning to `NCCC1CCCC(CCN)N1` (stereo not given), the inhibition is -7% (inactive).

In the case of `Nc1ccn([C@@H]2O[C@H](CO)[C@@H](O)[C@@H]2O)c(=O)n1`, the inhibition was -4% (inactive).

On to `CCCCCC(O)c1cccc(OCc2ccc3ccccc3n2)c1` (stereo not given), for which the inhibition is 1% (inactive).

In the case of `N=c1c[n+](N2CCOCC2)[n-]o1`, the inhibition is -1% (inactive) and -5% (inactive).

Consider `N=c1ccn2c(n1)OC1[C@@H](O)[C@@H](CO)O[C@H]12` (stereo not given in full), for which the inhibition is -5% (inactive).

In the case of `O=C(O)CCC(=O)N1CCCC1C(=O)O` (stereo not given), the inhibition is -2% (inactive).

As to `N.N.N.N.N.N.N.N.N.N.N.N.N.N.O.O.[Cl-].[Cl-].[Cl-].[Cl-].[Cl-].[Cl-].[Ru+4].[Ru+5].[Ru+5]`, the inhibition is -98% (inactive).

With `O=C1O/C(=C/Br)CCC1c1cccc2ccccc12` (stereo not given), the inhibition is 0% (inactive).

Regarding `NC[C@H]1O[C@@H](n2cnc3c(N)ncnc32)[C@H](O)[C@@H]1O`, the inhibition was -3% (inactive).

Regarding `N#C/C(=C\c1ccc(O)c(O)c1)C(=O)NCCCNC(=O)/C(C#N)=C/c1ccc(O)c(O)c1`, the inhibition was 37% (active).

Regarding `CC[C@@H]1Cc2cc(O)ccc2C2=C1c1ccc(O)cc1C[C@H]2CC`, the inhibition is 0% (inactive).

Take `C[N+](C)(C)CCOP(=O)(O)OP(=O)([O-])OC[C@H]1O[C@@H](n2ccc(N)nc2=O)C(O)[C@H]1O` (stereo not given in full): the inhibition was -3% (inactive).

Consider `Nc1nc(SCc2ccc([N+](=O)[O-])cc2)c2ncn([C@@H]3O[C@H](CO)[C@H](O)C3O)c2n1` (stereo not given in full), for which the inhibition was -2% (inactive).

With `CC(=O)O[C@H]1CC2(C)[C@@H](C[C@@H](O)[C@H]3[C@@]4(C)CC[C@@H](O)[C@@H](C)[C@@H]4CC[C@@]32C)C1=C(CCC=C(C)C)C(=O)O` (stereo not given in full), the inhibition is -2% (inactive).

`NC(N)=[N+]1CCc2ccccc2C1`: the inhibition was -1% (inactive).

Test system in another test: not listed separately
Put plainly: Cy5 fluorescence quenching or enhancement artefacts, artefact control for HCV NS3 helicase inhibitor project, biochemical, LOPAC1280 (AID 687037; call rule not given here). The following applies: Cy5-DNA-NS3h complex fluorescence interference counterscreen.
In the case of `N#C/C(=C\c1ccc(O)c(O)c1)C(=O)c1ccc(O)c(O)c1`, the fluorescence ratio (interference) was 1 (inactive).

As for `Oc1ccc(Cn2cc[nH]c2=S)cc1`, the fluorescence ratio (interference) is 1 (inactive).

`CNc1ncnc2c1ncn2[C@H]1C[C@H](OP(=O)(O)O)[C@@H](COP(=O)(O)O)O1`: the fluorescence ratio (interference) is 1 (inactive).

Regarding `Cc1nc(N=Nc2cc(S(=O)(=O)O)c3cc([N+](=O)[O-])cc(S(=O)(=O)O)c3c2)c(COP(=O)(O)O)c(C=O)c1O`, the fluorescence ratio (interference) is 0.8 (active).

With `NC(=S)c1ccc[n+]([C@@H]2O[C@@H](COP(=O)([O-])OP(=O)(O)OC[C@H]3O[C@@H](n4cnc5c(N)ncnc54)C(OP(=O)(O)O)[C@H]3O)C(O)C2O)c1` (stereo not given in full), the fluorescence ratio (interference) is 1 (inactive).

Consider `Cc1ccc2c(c1)C(N1CCN(C)CC1)=Nc1cccnc1N2`, for which the fluorescence ratio (interference) was 1 (inactive).

For the compound `NC(N)=N[C@@H](CCC(=O)O)C(=O)O`, the fluorescence ratio (interference) is 1 (inactive).

As to `N=S(=O)(O)Cc1noc2ccccc12`, the fluorescence ratio (interference) was 1 (inactive).

With `O=C(O)CCC/C=C\C[C@@H]1[C@@H](/C=C/[C@H](O)C2Cc3ccccc3C2)[C@@H](F)C[C@@H]1O`, the fluorescence ratio (interference) was 1 (inactive).

Regarding `N=C(N)c1ccc(OCCCCCOc2ccc(C(=N)N)cc2)cc1` (tested in a mixture with another compound), the fluorescence ratio (interference) was 1 (inactive).

`NCCC1CCCC(CCN)N1` (stereo not given): the fluorescence ratio (interference) is 0.9 (inactive).

For `Nc1ccn([C@@H]2O[C@H](CO)[C@@H](O)[C@@H]2O)c(=O)n1`, the fluorescence ratio (interference) was 0.9 (inactive).

Regarding `CCCCCC(O)c1cccc(OCc2ccc3ccccc3n2)c1` (stereo not given), the fluorescence ratio (interference) is 0.9 (inactive).

In the case of `N=c1c[n+](N2CCOCC2)[n-]o1`, the fluorescence ratio (interference) is 1 (inactive).

For `N=c1ccn2c(n1)OC1[C@@H](O)[C@@H](CO)O[C@H]12` (stereo not given in full), the fluorescence ratio (interference) is 1 (inactive).

Regarding `O=C(O)CCC(=O)N1CCCC1C(=O)O` (stereo not given), the fluorescence ratio (interference) is 1 (inactive).

`N.N.N.N.N.N.N.N.N.N.N.N.N.N.O.O.[Cl-].[Cl-].[Cl-].[Cl-].[Cl-].[Cl-].[Ru+4].[Ru+5].[Ru+5]`: the fluorescence ratio (interference) was 0 (active).

In the case of `O=C1O/C(=C/Br)CCC1c1cccc2ccccc12` (stereo not given), the fluorescence ratio (interference) is 1 (inactive).

In the case of `NC[C@H]1O[C@@H](n2cnc3c(N)ncnc32)[C@H](O)[C@@H]1O`, the fluorescence ratio (interference) is 1 (inactive).

`N#C/C(=C\c1ccc(O)c(O)c1)C(=O)NCCCNC(=O)/C(C#N)=C/c1ccc(O)c(O)c1`: the fluorescence ratio (interference) is 1 (inactive).

In the case of `CC[C@@H]1Cc2cc(O)ccc2C2=C1c1ccc(O)cc1C[C@H]2CC`, the fluorescence ratio (interference) was 1 (inactive).

In the case of `C[N+](C)(C)CCOP(=O)(O)OP(=O)([O-])OC[C@H]1O[C@@H](n2ccc(N)nc2=O)C(O)[C@H]1O` (stereo not given in full), the fluorescence ratio (interference) was 1 (inactive).

On to `Nc1nc(SCc2ccc([N+](=O)[O-])cc2)c2ncn([C@@H]3O[C@H](CO)[C@H](O)C3O)c2n1` (stereo not given in full), for which the fluorescence ratio (interference) is 0.9 (inactive).

Consider `CC(=O)O[C@H]1CC2(C)[C@@H](C[C@@H](O)[C@H]3[C@@]4(C)CC[C@@H](O)[C@@H](C)[C@@H]4CC[C@@]32C)C1=C(CCC=C(C)C)C(=O)O` (stereo not given in full), for which the fluorescence ratio (interference) is 1 (inactive).

With `NC(N)=[N+]1CCc2ccccc2C1`, the fluorescence ratio (interference) was 1.1 (inactive).
